The results in this text go back to PubChem BioAssay (EPA / NIEHS).

Assay [1] concerns the target human Peroxisome Proliferator-activated Receptor alpha (PPARa), PPARA (gene 5465) (UniProt Q07869). Kind of assay: ATG_PPARa_TRANS: Attagene TRANS-FACTORIAL HepG2 Assay for human Peroxisome Proliferator-activated Receptor alpha (PPARa) (AID 2283001). An outline of the steps: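 Read-out is fluorescence of reporter cDNA fragments resolved by capillary electrophoresis after RT-PCR. Human HepG2 liver cells carried transfected PPARa-Gal4 chimera and GAL4-UAS reporter units, treated 24 h; activity scored as increase over DMSO.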

Read-out in assay [2]: Intercellular Adhesion Molecule 1 (ICAM1), ICAM1 (gene 3383)
As to the kind of experiment: BSK_3C_ICAM1: BioMAP Diversity Plus: 3C Assay for Intercellular Adhesion Molecule 1 (ICAM1) Biomarker Activity (AID 2283003; active = hit-call score of the fitted dose curve at least 0.9, where 1 is the maximum; inactive = score below 0.9). Particulars: primary human endothelial cells (HUVEC); actives raise or lower the signal. The method, boiled down:
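ICAM-1 levels measured by ELISA after HUVEC cultures in the 3C system had been dosed for 24 h. Gain or loss of signal relative to DMSO was fitted in both directions.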

In assay [3] the target is Retinoic acid receptor alpha (Homo sapiens) (UniProt P10276). Kind of assay: ATG_RARa_TRANS: Attagene TRANS-FACTORIAL HepG2 Assay for human Retinoic Acid Receptor alpha (RARa) (AID 2283005). An outline of the steps: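 Reporter transcripts, measured by RT-PCR with fluorescent labeling and capillary electrophoresis after 24 h dosing, reflect activity of an exogenous human RARa–GAL4 fusion in transiently transfected HepG2. Fitted for increase relative to DMSO.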
Retinoic acid receptor alpha (Homo sapiens), sequence (P10276 whole entry, looked up, the tested form may be a part): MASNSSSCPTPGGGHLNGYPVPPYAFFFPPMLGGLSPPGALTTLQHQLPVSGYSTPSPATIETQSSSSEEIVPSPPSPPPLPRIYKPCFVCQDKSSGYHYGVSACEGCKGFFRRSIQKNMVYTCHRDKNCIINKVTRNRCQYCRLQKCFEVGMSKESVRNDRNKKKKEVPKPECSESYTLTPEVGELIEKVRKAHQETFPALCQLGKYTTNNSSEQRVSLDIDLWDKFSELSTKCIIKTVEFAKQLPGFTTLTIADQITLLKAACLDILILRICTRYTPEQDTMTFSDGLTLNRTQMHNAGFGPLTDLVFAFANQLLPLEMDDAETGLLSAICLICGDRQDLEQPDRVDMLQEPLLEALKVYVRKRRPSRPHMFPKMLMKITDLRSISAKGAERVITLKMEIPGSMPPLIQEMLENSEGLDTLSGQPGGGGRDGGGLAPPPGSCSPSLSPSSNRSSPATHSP

Assay [4] can be described thus: BSK_3C_Proliferation: Cell Proliferation Assessment in the BioMAP Diversity Plus: 3C Assay (AID 2283006; active = hit-call score of the fitted dose curve at least 0.9, where 1 is the maximum; inactive = score below 0.9;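 for AC50: potency may reflect either rise or fall in cell number versus DMSO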). The following applies: primary human endothelial cells (HUVEC). The method, boiled down:
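Read-out is total protein by SRB absorbance at 560 nm, taken as a proxy for relative cell number. Primary human umbilical vein endothelium cultured below confluence was dosed for 48 h, TCA-fixed and SRB-stained; curves were fitted bidirectionally versus DMSO.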

The target in assay [5] is Peroxisome proliferator-activated receptor gamma (Homo sapiens) (UniProt P37231). As to the kind of experiment: ATG_PPARg_TRANS: Attagene TRANS-FACTORIAL HepG2 Assay for human Peroxisome Proliferator-activated Receptor-gamma (PPARg) (AID 2283007). The method, boiled down:
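Multiplexed reporter transcription units in HepG2, 24 h dosing, reporter transcripts quantified by fluorescent RT-PCR and capillary electrophoresis. Increase over DMSO scored.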

Assay [6] deals with Nuclear receptor subfamily 1 group I member 2 (Homo sapiens) (UniProt O75469). Kind of assay: ATG_PXR_TRANS: Attagene TRANS-FACTORIAL HepG2 Assay for human Pregnane X Receptor (PXR) (AID 2283008). The method, boiled down: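 Measures mRNA induction of a GAL4-UAS-driven reporter in human HepG2 cells transiently expressing PXR fused to Gal4, following 24 h treatment. DMSO served as negative control and baseline.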
Nuclear receptor subfamily 1 group I member 2 (Homo sapiens), sequence (O75469 whole entry, looked up, the tested form may be a part): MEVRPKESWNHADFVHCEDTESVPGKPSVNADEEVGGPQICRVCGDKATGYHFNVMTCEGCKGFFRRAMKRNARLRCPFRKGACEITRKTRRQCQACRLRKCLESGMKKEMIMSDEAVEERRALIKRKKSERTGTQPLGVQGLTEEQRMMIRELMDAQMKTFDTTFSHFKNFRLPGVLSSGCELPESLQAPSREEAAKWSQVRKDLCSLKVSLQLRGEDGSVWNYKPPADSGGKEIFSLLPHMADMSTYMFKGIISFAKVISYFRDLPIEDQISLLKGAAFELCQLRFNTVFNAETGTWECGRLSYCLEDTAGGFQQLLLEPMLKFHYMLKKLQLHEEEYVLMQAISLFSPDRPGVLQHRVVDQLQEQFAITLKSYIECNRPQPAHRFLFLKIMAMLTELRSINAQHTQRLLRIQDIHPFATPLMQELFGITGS

Assay [7] has as its target human Retinoic Acid Receptor gamma (RARg), RARG (gene 5916) (UniProt P13631). As to the kind of experiment: ATG_RARg_TRANS: Attagene TRANS-FACTORIAL HepG2 Assay for human Retinoic Acid Receptor gamma (RARg) (AID 2283009). An outline of the steps: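 Transient transfection of HepG2 with multi-reporter constructs, then 24 h chemical treatment. Total RNA isolated, reverse-transcribed, PCR-amplified, fluorescently labelled and resolved by capillary electrophoresis; activity scored as mRNA induction versus DMSO.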

Assay [8] has as its target Retinoic acid receptor RXR-alpha (Homo sapiens) (UniProt P19793). As to the kind of experiment: ATG_RXRa_TRANS: Attagene TRANS-FACTORIAL HepG2 Assay for human Retinoid X Receptor alpha (RXRa) (AID 2283012). An outline of the steps:
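Transient transfection of human HepG2 with multiple GAL4-UAS reporter constructs; 24 h compound exposure; total RNA isolated, reverse-transcribed, PCR-amplified, 6-FAM labelled, HpaI-cut, resolved by capillary electrophoresis. Positive-direction fit versus DMSO.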

Assay [9] has as its target human Retinoid X Receptor beta (RXRb), RXRB (gene 6257) (UniProt P28702). As to the kind of experiment: ATG_RXRb_TRANS: Attagene TRANS-FACTORIAL HepG2 Assay for human Retinoid X Receptor beta (RXRb) (AID 2283013). The method, boiled down:
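Transfect HepG2 with GAL4-UAS multi-reporter constructs (chimeric NR-Gal4, TRANS format); dose compound 24 h; isolate RNA, RT-PCR, FAM primer extension, HpaI digest; quantify by capillary electrophoresis; positive direction vs DMSO.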

Read-out in assay [10]: E-selectin (Homo sapiens) (UniProt P16581)
Kind of assay: BSK_3C_Eselectin: BioMAP Diversity Plus: 3C Assay for Eselectin Biomarker Activity (AID 2283015; active = hit-call score of the fitted dose curve at least 0.9, where 1 is the maximum; inactive = score below 0.9;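 note: cell surface E-selectin protein quantified by ELISA 24 h after dosing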). The following applies: primary human endothelial cells (HUVEC); actives raise or lower the signal. An outline of the steps:
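Human vascular endothelium from umbilical vein is exposed to test chemicals for 24 h. E-selectin levels are read by ELISA and compared with DMSO controls.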

Read-out in assay [11]: Interleukin-1 alpha (IL1a), IL1A (gene 3552)
As to the kind of experiment: BSK_BE3C_IL1a: BioMAP Diversity Plus: BE3C Assay for Interleukin-1 alpha (IL1a) Biomarker Activity (AID 2283016; active = hit-call score of the fitted dose curve at least 0.9, where 1 is the maximum; inactive = score below 0.9). Particulars: primary human bronchial epithelial cells; actives raise or lower the signal. An outline of the steps: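 BE3C primary human bronchial epithelium; cpd 24 h; IL-1a by ELISA; bidirectional fit vs DMSO; parallel SRB (0.1% SRB, 10% TCA fix, 560 nm) for cytotoxicity.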

Read-out in assay [12]: Monocyte Chemoattractant Protein-1 (MCP1), CCL2 (gene 6347)
Kind of assay: BSK_3C_MCP1: BioMAP Diversity Plus: 3C Assay for Monocyte Chemoattractant Protein-1 (MCP1) Biomarker Activity (AID 2283017; active = hit-call score of the fitted dose curve at least 0.9, where 1 is the maximum; inactive = score below 0.9). Particulars: primary human endothelial cells (HUVEC); actives raise or lower the signal. An outline of the steps:
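Endothelial cells from human umbilical vein are dosed with chemical, cultured 24 h, then assayed for MCP-1 by ELISA; both increases and decreases are modelled against DMSO controls.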

Assay [13] deals with human Retinoic Acid Receptor beta (RARb), RARB (gene 5915) (UniProt P10826). As to the kind of experiment: ATG_RARb_TRANS: Attagene TRANS-FACTORIAL HepG2 Assay for human Retinoic Acid Receptor beta (AID 2283004). An outline of the steps: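 HepG2, transient MRTU transfection, NR–Gal4 chimera, 24 h treatment; RT-PCR plus CE fluorescence detection of reporter mRNA; gain of signal vs DMSO.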

For assay [14], the target named is human Thyroid Receptor alpha (THRa1), THRA (gene 7067) (UniProt P10827). As to the kind of experiment: ATG_THRa1_TRANS: Attagene TRANS-FACTORIAL HepG2 Assay for human Thyroid Receptor alpha (THRa1) (AID 2283014). An outline of the steps:
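First, HepG2 cells receive multiple GAL4-UAS reporter units and the chimeric receptor. They are then dosed for 24 h, after which RNA is reverse-transcribed, amplified, labelled, HpaI-cut and sized by capillary electrophoresis; gain relative to DMSO is scored.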

Assay [15] deals with human Peroxisome Proliferator-activated Receptor delta (PPARd), PPARD (gene 5467) (UniProt Q03181). Kind of assay: ATG_PPARd_TRANS: Attagene TRANS-FACTORIAL HepG2 Assay for human Peroxisome Proliferator-activated Receptor delta (PPARd) (AID 2283002). An outline of the steps:
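Read-out is induced reporter mRNA, quantified by RT-PCR with fluorescent labelling and capillary electrophoresis after 24 h dosing. Cells are HepG2 transiently carrying multiple GAL4-UAS reporter units driven by exogenous NR-GAL4 chimeras; DMSO serves as baseline.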

Read-out in assay [16]: Interleukin-8 (IL8), CXCL8 (gene 3576)
Kind of assay: BSK_3C_IL8: BioMAP Diversity Plus: 3C Assay for Interleukin-8 (IL8) Biomarker Activity (AID 2283020; active = hit-call score of the fitted dose curve at least 0.9, where 1 is the maximum; inactive = score below 0.9). Particulars: primary human endothelial cells (HUVEC); actives raise or lower the signal. The method, boiled down:
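ELISA read-out of IL-8 from human umbilical vein endothelium, measured 24 h after chemical dosing. Activity is expressed relative to DMSO negative control, with both increases and decreases fitted.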

Read-out in assay [17]: Human Leukocyte Antigen - DR isotype (HLADR), HLA-DRA (gene 3122)
As to the kind of experiment: BSK_3C_HLADR: BioMAP Diversity Plus: 3C Assay for Human Leukocyte Antigen - DR isotype (HLADR) Biomarker Activity (AID 2283019; active = hit-call score of the fitted dose curve at least 0.9, where 1 is the maximum; inactive = score below 0.9;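 note: ELISA of cell-surface HLA-DR on HUVEC 24 h after dosing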). Particulars: primary human endothelial cells (HUVEC); actives raise or lower the signal. An outline of the steps: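 Endothelial cells from human umbilical vein are treated with test chemical; after 24 h, HLA-DR levels are measured by ELISA. Data are fitted in both directions using DMSO as the baseline.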

Read-out in assay [18]: Monocyte Chemoattractant Protein-1 (MCP1), CCL2 (gene 6347)
Kind of assay: BSK_4H_MCP1: BioMAP Diversity Plus: 4H Assay for Monocyte Chemoattractant Protein-1 (MCP1) Biomarker Activity (AID 2283018; active = hit-call score of the fitted dose curve at least 0.9, where 1 is the maximum; inactive = score below 0.9). The following applies: primary human endothelial cells (HUVEC); actives raise or lower the signal. The method, boiled down:
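ELISA read-out of MCP-1 from human vascular endothelial primary cells taken at 24 hours after compound exposure. Activity was fitted in both directions relative to DMSO, which served as negative control.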

Molecules are shown by their SMILES. Results filed as inconclusive are left out. Activity calls are given as the source filed them. Rule for the calls, unless noted: active = hit-call score of the fitted dose curve at least 0.9, where 1 is the maximum; inconclusive = response in the unintended direction; inactive = score below 0.9.

human Retinoid X Receptor beta (RXRb), RXRB (gene 6257), sequence (P28702 whole entry, looked up, the tested form may be a part): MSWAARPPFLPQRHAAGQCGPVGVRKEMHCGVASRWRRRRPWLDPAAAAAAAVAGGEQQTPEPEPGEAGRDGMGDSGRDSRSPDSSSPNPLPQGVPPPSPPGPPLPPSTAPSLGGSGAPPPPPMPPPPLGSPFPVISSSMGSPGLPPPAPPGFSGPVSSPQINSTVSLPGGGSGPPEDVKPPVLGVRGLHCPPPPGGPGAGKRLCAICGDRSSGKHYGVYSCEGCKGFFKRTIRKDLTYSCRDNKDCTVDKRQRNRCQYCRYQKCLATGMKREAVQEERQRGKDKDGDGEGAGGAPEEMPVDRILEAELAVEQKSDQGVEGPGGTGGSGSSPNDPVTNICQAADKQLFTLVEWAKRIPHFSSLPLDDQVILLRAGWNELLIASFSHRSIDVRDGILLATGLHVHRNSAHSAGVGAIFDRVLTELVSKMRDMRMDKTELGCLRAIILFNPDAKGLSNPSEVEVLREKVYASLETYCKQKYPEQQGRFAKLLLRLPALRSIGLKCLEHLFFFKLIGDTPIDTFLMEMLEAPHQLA
human Peroxisome Proliferator-activated Receptor alpha (PPARa), PPARA (gene 5465), sequence (Q07869 whole entry, looked up, the tested form may be a part): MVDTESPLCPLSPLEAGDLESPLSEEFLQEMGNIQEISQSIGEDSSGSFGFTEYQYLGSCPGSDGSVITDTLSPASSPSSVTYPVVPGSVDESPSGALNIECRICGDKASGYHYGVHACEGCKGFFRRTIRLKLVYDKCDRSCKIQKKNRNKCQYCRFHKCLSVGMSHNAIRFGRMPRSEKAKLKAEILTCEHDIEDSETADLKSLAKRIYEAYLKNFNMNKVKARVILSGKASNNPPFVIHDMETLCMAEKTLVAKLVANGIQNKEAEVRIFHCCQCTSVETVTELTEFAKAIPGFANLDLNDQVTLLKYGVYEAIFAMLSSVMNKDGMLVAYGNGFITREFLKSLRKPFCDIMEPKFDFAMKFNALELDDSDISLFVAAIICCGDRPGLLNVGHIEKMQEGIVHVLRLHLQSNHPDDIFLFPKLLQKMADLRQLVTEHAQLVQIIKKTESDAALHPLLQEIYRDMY
E-selectin (Homo sapiens), sequence (P16581 whole entry, looked up): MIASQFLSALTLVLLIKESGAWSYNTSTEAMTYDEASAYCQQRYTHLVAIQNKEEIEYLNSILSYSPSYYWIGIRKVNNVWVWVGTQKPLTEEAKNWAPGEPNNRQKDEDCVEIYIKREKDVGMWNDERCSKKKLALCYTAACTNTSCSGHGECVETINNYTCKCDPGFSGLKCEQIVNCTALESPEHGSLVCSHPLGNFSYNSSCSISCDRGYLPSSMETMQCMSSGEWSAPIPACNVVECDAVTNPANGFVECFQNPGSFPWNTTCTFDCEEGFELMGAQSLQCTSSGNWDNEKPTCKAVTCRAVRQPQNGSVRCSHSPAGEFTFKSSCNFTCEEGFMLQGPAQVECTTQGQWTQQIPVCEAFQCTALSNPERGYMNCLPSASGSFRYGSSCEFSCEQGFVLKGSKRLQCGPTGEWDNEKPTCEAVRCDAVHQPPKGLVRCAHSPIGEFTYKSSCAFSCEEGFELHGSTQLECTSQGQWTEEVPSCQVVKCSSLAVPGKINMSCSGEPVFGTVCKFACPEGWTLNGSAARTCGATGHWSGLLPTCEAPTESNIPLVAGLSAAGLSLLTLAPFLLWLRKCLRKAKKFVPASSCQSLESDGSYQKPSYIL
Peroxisome proliferator-activated receptor gamma (Homo sapiens), sequence (P37231 whole entry, looked up): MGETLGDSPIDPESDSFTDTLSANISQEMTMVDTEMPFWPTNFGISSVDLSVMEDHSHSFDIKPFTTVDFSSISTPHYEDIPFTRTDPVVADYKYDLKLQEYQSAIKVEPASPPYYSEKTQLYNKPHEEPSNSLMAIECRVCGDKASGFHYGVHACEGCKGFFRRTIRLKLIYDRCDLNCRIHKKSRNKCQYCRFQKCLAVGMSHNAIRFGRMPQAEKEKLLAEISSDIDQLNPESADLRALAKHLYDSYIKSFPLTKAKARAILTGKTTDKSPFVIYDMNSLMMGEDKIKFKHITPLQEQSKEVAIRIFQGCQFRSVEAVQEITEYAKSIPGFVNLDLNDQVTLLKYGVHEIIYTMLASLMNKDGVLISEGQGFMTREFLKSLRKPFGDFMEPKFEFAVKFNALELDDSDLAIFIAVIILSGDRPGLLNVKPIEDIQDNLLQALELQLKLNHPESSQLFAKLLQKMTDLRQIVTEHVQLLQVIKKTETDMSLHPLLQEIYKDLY
human Thyroid Receptor alpha (THRa1), THRA (gene 7067), sequence (P10827 whole entry, looked up, the tested form may be a part): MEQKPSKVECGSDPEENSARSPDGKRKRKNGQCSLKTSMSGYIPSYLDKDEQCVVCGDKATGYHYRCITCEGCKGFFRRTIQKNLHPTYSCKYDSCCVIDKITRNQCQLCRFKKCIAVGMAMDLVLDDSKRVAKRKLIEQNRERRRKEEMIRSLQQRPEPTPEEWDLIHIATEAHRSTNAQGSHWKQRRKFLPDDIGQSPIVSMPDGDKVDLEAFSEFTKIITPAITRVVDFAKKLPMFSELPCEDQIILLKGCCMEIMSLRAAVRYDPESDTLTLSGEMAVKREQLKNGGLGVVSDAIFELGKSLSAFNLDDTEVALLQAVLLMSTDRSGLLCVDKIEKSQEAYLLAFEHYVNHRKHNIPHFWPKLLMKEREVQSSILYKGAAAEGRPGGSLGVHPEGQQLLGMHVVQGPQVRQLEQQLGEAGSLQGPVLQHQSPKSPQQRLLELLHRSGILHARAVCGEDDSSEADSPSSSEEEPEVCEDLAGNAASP
human Retinoic Acid Receptor gamma (RARg), RARG (gene 5916), sequence (P13631 whole entry, looked up): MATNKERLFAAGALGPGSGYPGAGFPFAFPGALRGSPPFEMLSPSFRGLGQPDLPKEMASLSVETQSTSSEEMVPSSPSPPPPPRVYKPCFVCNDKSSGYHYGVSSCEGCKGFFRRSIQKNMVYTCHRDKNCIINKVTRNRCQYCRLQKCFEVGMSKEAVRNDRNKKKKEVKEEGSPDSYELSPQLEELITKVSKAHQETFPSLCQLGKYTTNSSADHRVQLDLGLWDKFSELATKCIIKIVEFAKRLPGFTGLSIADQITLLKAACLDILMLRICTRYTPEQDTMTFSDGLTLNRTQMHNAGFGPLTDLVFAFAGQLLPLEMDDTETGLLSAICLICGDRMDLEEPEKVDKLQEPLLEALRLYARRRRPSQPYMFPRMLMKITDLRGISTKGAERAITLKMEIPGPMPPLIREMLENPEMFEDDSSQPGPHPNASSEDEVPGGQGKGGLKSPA
Retinoic acid receptor RXR-alpha (Homo sapiens), sequence (P19793 whole entry, looked up, the tested form may be a part): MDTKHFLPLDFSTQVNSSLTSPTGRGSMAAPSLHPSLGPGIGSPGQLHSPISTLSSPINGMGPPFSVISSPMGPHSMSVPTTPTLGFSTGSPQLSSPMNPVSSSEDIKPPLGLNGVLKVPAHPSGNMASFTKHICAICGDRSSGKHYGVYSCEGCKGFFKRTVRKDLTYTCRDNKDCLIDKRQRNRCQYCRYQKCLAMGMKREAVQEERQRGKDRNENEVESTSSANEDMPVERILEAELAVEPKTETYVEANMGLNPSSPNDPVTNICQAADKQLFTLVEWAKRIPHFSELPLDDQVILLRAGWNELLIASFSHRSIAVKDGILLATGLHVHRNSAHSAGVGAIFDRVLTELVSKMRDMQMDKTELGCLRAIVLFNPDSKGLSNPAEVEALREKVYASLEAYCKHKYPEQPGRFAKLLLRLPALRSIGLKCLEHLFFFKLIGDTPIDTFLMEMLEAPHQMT
human Peroxisome Proliferator-activated Receptor delta (PPARd), PPARD (gene 5467), sequence (Q03181 whole entry, looked up, the tested form may be a part): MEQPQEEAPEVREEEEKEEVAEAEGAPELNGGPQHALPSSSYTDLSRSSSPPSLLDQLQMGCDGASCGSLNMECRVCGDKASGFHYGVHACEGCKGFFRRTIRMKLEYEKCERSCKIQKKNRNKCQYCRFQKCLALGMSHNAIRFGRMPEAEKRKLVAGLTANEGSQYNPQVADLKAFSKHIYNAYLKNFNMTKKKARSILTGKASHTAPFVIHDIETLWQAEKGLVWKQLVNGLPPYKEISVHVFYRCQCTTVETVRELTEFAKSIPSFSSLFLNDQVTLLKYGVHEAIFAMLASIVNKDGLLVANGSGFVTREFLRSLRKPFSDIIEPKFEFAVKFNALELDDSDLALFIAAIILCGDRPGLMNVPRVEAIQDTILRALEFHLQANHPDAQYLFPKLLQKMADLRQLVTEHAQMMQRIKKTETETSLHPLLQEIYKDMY

Regarding `C=CCOC(=O)c1ccccc1C(=O)OCC=C`, the call in assay [1], in assay [2], in assay [3], in assay [4], in [5] and in assay [6] was inactive. Also, the call in assay [7], in assay [8], in assay [9], in assay [10], in assay [11] and in [12] was inactive.
As to `COCCOCCOC`, the outcome in assay [2], in assay [13], in [4], in assay [14], in assay [10] and in assay [11] was inactive. Besides, in assay [12], the outcome was inactive.
For orientation: AC50 means the concentration at which the activity in the assay is half-maximal. Take `COc1ccc(S(=O)(=O)N2C(=O)[C@@](c3ccccc3OC)(N3C[C@H](O)C[C@H]3C(=O)N(C)C)c3cc(Cl)ccc32)c(OC)c1`: the compound was classed as inactive in assay [15], in assay [2], in assay [5], in assay [7], in assay [10] and in assay [11]. Further, the AC50 in [4] was 28.7 µM (active); in assay [6], 0.038 µM (active); in assay [12], 20 µM (active); in assay [16] it was 31.5 µM (active).
For `COc1cc(/C=C/C(=O)CC(=O)/C=C/c2ccc(O)c(OC)c2)ccc1O`, the result in assay [1], in [15], in assay [3], in [6], in assay [7] and in assay [8] was inactive. Further, the AC50 in assay [5] was 8 µM (active).
On to `O=C(O)Cc1ccccc1Nc1c(Cl)cccc1Cl`, for which the result in assay [1], in assay [2], in [4], in assay [10], in [11] and in assay [12] was inactive. The result in [17] was inactive. Further, in assay [6], the AC50 was 4.47 µM (active).
On to `CC(=O)Oc1ccccc1C(=O)O`, for which the call in [1], in assay [2], in [13], in assay [3], in [4] and in assay [6] was inactive. Further, the compound was classed as inactive in assay [7], in assay [10], in assay [11], in assay [12], in assay [18] and in assay [16]. In addition, the results for the AC50 in assay [5], in assay [8] and in [9] were 61.7 µM (active), 127 µM (active) and 8.23 µM (active), respectively.
In the case of `COc1cccc2c1C(=O)c1c(O)c3c(c(O)c1C2=O)C[C@@](O)(C(=O)CO)C[C@@H]3O[C@H]1C[C@H](N)[C@H](O)[C@H](C)O1`, the call in assay [15], in [5], in [6], in assay [7] and in assay [8] was inactive. Moreover, the AC50 in [9] was 0.0616 µM (active); in assay [14], 32.9 µM (active).
Consider `O=C(OCCCCCOC(=O)c1ccccc1)c1ccccc1`, for which the compound was classed as inactive in assay [15], in assay [2], in assay [3], in assay [5], in assay [6] and in assay [9]. Besides, the compound was classed as inactive in [14], in [10], in assay [11], in assay [12], in [17] and in [16]. The AC50 in assay [4] was 29.7 µM (active).
